This passage reports composite z-score, z-score and composite Z-score results from PubChem BioAssay.

The source made the active and inactive calls.

Assay [1] has as its system Human papillomavirus type 1a protein E7 (residues 44-93). The assay can be described thus: small molecules binding HPV E7 44-93 – biochemical, small-molecule microarray, residues 44-93, 635 nm fluorescence, primary screen (AID 1108).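 Note: E7 fragment applied at 1 µg/mL in TBST for 1 h at 4 C; score combines spot fluorescence with its signal to noise ratio.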 Particulars: fluorescence 635 nm, higher = more signal.
Assay [2] is described as follows: hepatitis C replication reporter changes, two-sided – Huh7 cells, luciferase reporter, HCV replication inhibitor project, primary screen (AID 1109).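 Note: huh7 hepatoma cells harbouring a luciferase neomycin HCV replicon reporter; luciferase luminescence as measure of HCV replicon replication; test concentration not given here.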 Particulars: Huh7 HCV replicon luciferase reporter, 48 h; higher = more signal. A general note: Reporter assays use an easily measured gene product as a stand-in for the process of interest.
Assay [3] addresses Left-right determination factor 2 (Homo sapiens) (UniProt O00292). Put plainly: small molecules binding LEFTY2 protein – biochemical, small-molecule microarray, 635 nm fluorescence scan, primary screen (AID 1110). Particulars: higher = more signal.
The target of assay [4] is Calmodulin-1 (Homo sapiens) (UniProt P0DP23). Put plainly: small molecules binding calmodulin-1 with EGTA – biochemical, small-molecule microarray, Cy5-labelled CALM1, profiling panel (AID 1111).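 Note: labelled calmodulin applied in Tris saline Tween buffer holding calcium plus EGTA and DTT.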 Particulars: Cy5-CALM1 binding fluorescence, higher = more signal.
Assay [5] shares this target. Put plainly: small molecules binding Ca-loaded calmodulin-1 – biochemical, small-molecule microarray, Cy5-labelled CALM1, plus calcium, artefact control for SMM control-protein annotation, profiling panel (AID 1112).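 Note: score merges spot fluorescence with signal to noise from triplicate slides.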 Particulars: Cy5-CALM1 binding fluorescence, higher = more signal.
Assay [6] is described as follows: probe aWnt5a binding to arrayed compounds – biochemical, biotinylated probe, 635/667 nm fluorescence, primary screen (AID 1113).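 Note: score merges 667 nm fluorescence intensity with signal-to-noise per printed feature.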 Particulars: small-molecule microarray, higher = more signal.
A short description of assay [7]: probe aShh binding to arrayed compounds – biochemical, biotinylated probe, 635/667 nm fluorescence, primary screen (AID 1114).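 Note: probe is biotin-labelled aShh protein from a stem cell growth factor screen; measures binding of labelled protein to compounds printed on the slide; score merges feature fluorescence at 667 nm with signal-to-noise.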 As to conditions: small-molecule microarray, higher = more signal.
Assay [8] in a line: probe aNog binding to arrayed compounds – biochemical, biotinylated probe, 635/667 nm fluorescence, primary screen (AID 1115).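 Note: probe is biotinylated aNog protein used at 0.15 µg/mL for 1 h at 4 C; z-score combines 667 nm fluorescence of each spot with its signal to noise.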 Particulars: small-molecule microarray, higher = more signal.
The target of assay [9] is Torsin-1A-interacting protein 1 (Homo sapiens) (UniProt Q5JTV8). The assay can be described thus: compound microarray binding of lysate hLAP1 – cell lysate, small-molecule microarray, COS7 lysate, 635/667 nm fluorescence, primary screen (AID 1116). Particulars: 635 nm fluorescence, higher = more signal.
The target of assay [10] is Alpha-bungarotoxin (Bungarus multicinctus) (UniProt P60615). Put plainly: compounds binding labelled alpha-BTX control protein – biochemical, small-molecule microarray, Alexa647 label, 635/667 nm fluorescence, artefact control for SMM control protein annotation, profiling panel (AID 1117). Particulars: alpha-BTX-A647 binding fluorescence, higher = more signal.
The target in assay [11] is Albumin (Bos taurus) (UniProt P02769). Put plainly: compounds binding labelled BSA control protein – biochemical, small-molecule microarray, Alexa647 label, 635/667 nm fluorescence, artefact control for SMM control protein annotation, profiling panel (AID 1118).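 Note: score merges 667 nm emission intensity and signal-to-noise per printed compound spot.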 Particulars: BSA-A647 binding, fluorescence 635 nm, higher = more signal.
Assay [12] can be described thus: probe aXIP binding to arrayed compounds – biochemical, NeuroSMM set, 635/667 nm fluorescence, primary screen (AID 1119).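 Note: probe is the protein aXip251-270 applied at 1 µg/mL to compound-printed slides; binding of probe to printed compounds measured as 667 nm fluorescence plus signal to noise.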 Particulars: small-molecule microarray, higher = more signal, called active from +8 up or from −8 down.
Assay [13] can be described thus: probe aNOTCH3 binding on compound microarray – biochemical, small-molecule microarray, 635/667 nm fluorescence, primary screen (AID 1120).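 Note: probe is a biotin-tagged antibody raised against NOTCH3 rather than NOTCH3 protein; score merges spot fluorescence near 667 nm with spot signal to noise.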 As to conditions: higher = more signal.
Assay [14] in a line: probe aNOTCH2 binding on compound microarray – biochemical, small-molecule microarray, 635/667 nm fluorescence, primary screen (AID 1121).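 Note: score merges feature fluorescence read at 667 nm with its signal to noise.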 Particulars: higher = more signal.
In assay [15] the target is Carbonic anhydrase 2 (Homo sapiens) (UniProt P00918). The assay can be described thus: compounds binding carbonic anhydrase 2 – biochemical, small-molecule microarray, Alexa647-labelled CAII, profiling panel (AID 1122). As to conditions: CAII-A647 binding fluorescence, higher = more signal.
Assay [16] is described as follows: COS7 lysate on small-molecule microarray, probe aHis, 635 nm (AID 1123).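 Note: z-score combines 667nm fluorescence intensity with signal-to-noise per printed compound spot.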 Particulars: COS7 cell lysate, fluorescence, higher = more signal.
Assay [17] is described as follows: probe aLAP1 signal on lysate-treated microarray – cell lysate, small-molecule microarray, COS7 lysate, primary screen (AID 1124).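 Note: lysate comes from COS7 cells expressing LAP1 and is applied at 0.3 µg/mL; score merges spot fluorescence near 667 nm with signal-to-noise over triplicate slides.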 Particulars: probe aLAP1, fluorescence, higher = more signal.
The test system of assay [18] is Sam68 (KHDRBS1). Put plainly: compounds binding KHDRBS1 protein – biochemical, small-molecule microarray, 635 nm fluorescence, primary screen (AID 1125).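 Note: score merges 667 nm channel intensity with signal to noise over triplicate slides.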 Particulars: higher = more signal.
In assay [19] the test system is Chordin-like protein 2 (CHRDL2). The assay can be described thus: compounds binding chordin-like 2 – biochemical, small-molecule microarray, 635 nm fluorescence, primary screen (AID 1126).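 Note: printed compound slides probed with Chrdl2 protein at 4 µg/mL for 1 h at 4 C; score merges 667 nm emission intensity with signal to noise over three replicate slides.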 As to conditions: fluorescence 635 nm, higher = more signal.
The target in assay [20] is Concanavalin-A (Canavalia ensiformis) (UniProt P02866). The assay can be described thus: compounds binding concanavalin A lectin – biochemical, small-molecule microarray, Alexa647 label, 635 nm, artefact control for SMM control protein annotation, primary screen (AID 1127).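 Note: z combines 667 nm emission intensity with signal-to-noise across three replicate slides.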 Particulars: ConA-A647 binding fluorescence, higher = more signal.
Concanavalin-A (Canavalia ensiformis), sequence (P02866 whole entry, looked up): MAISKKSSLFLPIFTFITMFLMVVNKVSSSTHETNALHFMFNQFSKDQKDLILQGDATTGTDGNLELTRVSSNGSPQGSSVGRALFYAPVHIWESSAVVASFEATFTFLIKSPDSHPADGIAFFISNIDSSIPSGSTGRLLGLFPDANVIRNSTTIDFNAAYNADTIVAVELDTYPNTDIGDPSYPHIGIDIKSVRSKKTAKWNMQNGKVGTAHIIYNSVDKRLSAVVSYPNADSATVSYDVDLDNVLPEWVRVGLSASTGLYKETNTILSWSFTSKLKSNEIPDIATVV

Torsin-1A-interacting protein 1 (Homo sapiens), sequence (Q5JTV8 whole entry, looked up): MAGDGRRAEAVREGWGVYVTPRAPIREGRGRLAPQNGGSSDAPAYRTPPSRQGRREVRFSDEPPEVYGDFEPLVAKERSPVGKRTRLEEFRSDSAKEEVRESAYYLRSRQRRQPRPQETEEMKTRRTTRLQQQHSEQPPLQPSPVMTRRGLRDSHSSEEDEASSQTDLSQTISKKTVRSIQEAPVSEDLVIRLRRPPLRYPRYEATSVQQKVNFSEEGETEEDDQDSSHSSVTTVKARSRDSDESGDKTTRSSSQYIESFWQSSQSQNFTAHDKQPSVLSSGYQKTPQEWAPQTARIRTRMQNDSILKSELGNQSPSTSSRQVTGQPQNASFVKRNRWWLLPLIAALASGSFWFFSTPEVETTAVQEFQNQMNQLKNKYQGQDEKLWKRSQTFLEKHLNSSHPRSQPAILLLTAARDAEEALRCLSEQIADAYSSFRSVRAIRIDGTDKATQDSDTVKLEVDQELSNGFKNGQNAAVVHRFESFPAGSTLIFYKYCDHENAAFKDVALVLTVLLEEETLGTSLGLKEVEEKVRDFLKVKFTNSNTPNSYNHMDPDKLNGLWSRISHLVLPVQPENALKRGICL
Alpha-bungarotoxin (Bungarus multicinctus), sequence (P60615 whole entry, looked up): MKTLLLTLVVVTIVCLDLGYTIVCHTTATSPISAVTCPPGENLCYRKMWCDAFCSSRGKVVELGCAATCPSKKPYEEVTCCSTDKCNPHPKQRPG
Left-right determination factor 2 (Homo sapiens), sequence (O00292 whole entry, looked up): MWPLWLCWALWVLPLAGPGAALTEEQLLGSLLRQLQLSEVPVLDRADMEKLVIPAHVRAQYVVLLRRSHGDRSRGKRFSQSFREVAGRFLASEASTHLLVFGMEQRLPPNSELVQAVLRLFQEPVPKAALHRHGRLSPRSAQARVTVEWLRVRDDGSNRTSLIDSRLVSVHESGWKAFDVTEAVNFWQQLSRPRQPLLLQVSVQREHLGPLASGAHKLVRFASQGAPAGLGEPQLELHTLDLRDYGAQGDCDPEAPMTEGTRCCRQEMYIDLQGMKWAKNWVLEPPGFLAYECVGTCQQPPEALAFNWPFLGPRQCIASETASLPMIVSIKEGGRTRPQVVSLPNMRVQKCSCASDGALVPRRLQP
Albumin (Bos taurus), sequence (P02769 whole entry, looked up): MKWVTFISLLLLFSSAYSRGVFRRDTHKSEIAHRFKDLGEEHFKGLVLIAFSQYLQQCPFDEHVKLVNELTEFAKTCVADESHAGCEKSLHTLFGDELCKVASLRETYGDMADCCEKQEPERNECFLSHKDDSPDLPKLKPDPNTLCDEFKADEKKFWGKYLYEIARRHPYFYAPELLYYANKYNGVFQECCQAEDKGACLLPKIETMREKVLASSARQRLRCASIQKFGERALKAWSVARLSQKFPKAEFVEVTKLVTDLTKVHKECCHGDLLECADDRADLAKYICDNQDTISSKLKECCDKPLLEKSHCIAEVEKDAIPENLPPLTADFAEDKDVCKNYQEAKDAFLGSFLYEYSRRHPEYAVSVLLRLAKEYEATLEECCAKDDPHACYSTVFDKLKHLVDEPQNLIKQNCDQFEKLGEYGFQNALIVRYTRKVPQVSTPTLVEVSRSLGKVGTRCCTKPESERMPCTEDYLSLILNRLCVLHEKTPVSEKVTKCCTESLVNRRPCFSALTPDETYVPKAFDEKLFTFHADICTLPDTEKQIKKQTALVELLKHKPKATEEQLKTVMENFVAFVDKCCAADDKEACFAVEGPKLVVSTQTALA

Regarding `[N-]=[N+]=NCc1ccccc1C[C@@]1(C(=O)NCC(O)CO)N=C(c2ccc(OCCCO)cc2)O[C@@H]1c1ccccc1CN=[N+]=[N-]` (stereo not given in full), the composite z-score is 1.06 in [1]; -0.88 in assay [3]; 2.11 in assay [4]; 0.876 in assay [5]; 0.0219 in assay [6]; 0.269 in [7]. In addition, the composite z-score in [8] was 2.29; in assay [9], 2.01; in assay [10] it was 1.5; in assay [11], 1.01; in [13], 0.319; in [14], -0.0335. The composite z-score in [15] was 0.546; in [16], 3.29; in assay [17] it was -0.0011; in assay [18] it was 1.29; in [19], -0.257; in assay [20] it was 1.1. The same compound yielded a z-score in [2] of -1.73. Also, in assay [12], the composite Z-score is -0.082 (inactive).

On to `CCCCC(O)C1C=CC2C(=O)N(C3CCCCC3)C(=O)C2N1Nc1ccc(OC)cc1` (stereo not given), for which the composite z-score in [1] is 1.4; in assay [3], 0.0786; in [4], 1.05; in assay [5] it was 0.304; in assay [6], -0.0405; in [7], 0.13. In addition, the composite z-score is 0.712 in assay [8]; 0.624 in [9]; 0.914 in assay [10]; 0.739 in [11]; 0.11 in [13]; -0.0894 in assay [14]. Besides, the composite z-score is 0.511 in [15]; 1.53 in [16]; 0.56 in assay [17]; 1.19 in [18]; -0.135 in [19]; 0.8 in [20]. Also, the z-score in [2] is -0.385. In assay [12], the composite Z-score was 0.258 (inactive).

Regarding `CC(C)CNC(=O)[C@@]1(c2ccc([N+](=O)[O-])cc2)CC(=O)N(CC23CC4CC(CC(C4)C2)C3)[C@@H]1c1ccc(CO)cc1`, the composite z-score was 1.07 in assay [1]; -0.15 in assay [3]; -0.367 in [4]; 0.113 in assay [5]; 0.0215 in assay [6]; -0.0709 in [7]. The composite z-score came out at 1.23 in [8]; 1.96 in assay [9]; 0.438 in [10]; 0.152 in assay [11]; 0.157 in [13]; 0.014 in assay [14]. Besides, the composite z-score amounted to 0.523 in assay [15]; 1.42 in [16]; 1.15 in assay [17]; 1.04 in assay [18]; 0.201 in [19]; 0.73 in assay [20]. This compound came in with a z-score in assay [2] of -2.62. In addition, the composite Z-score in assay [12] was 0.0585 (inactive).

As for `CCCC[C@H]1OB(O)C[C@H]2C1=C(C)C[C@H]1C(=O)N(Cc3ccccc3)C(=O)[C@H]12`, the composite z-score is 0.152 in assay [1]; 0.369 in assay [3]; 0.229 in [4]; -0.326 in assay [5]; 0.0017 in [6]; -0.0396 in assay [7]. Besides, the composite z-score in assay [8] was -0.351; in assay [9] it was -0.254; in [10], -0.277; in [11] it was 0.067; in assay [13], -0.0613; in assay [14] it was -0.126. The composite z-score in assay [15] was 0.38; in assay [16], 0.257; in assay [17], -0.361; in assay [18], 0.663; in assay [19], 0.472; in [20], 0.546. In addition, the z-score in assay [2] turned out to be 0.885. In assay [12], the composite Z-score is 0.252 (inactive).

Turning to `[N-]=[N+]=NCc1ccccc1C[C@@]1(C(=O)N2CCOCC2)N=C(c2ccc(OCCCO)cc2)O[C@@H]1c1ccccc1CN=[N+]=[N-]`, the composite z-score is -0.422 in [1]; -0.269 in assay [3]; 2.2 in assay [4]; 1.06 in [5]; 0.324 in assay [6]; 0.167 in assay [7]. The composite z-score is -0.434 in [8]; 1.27 in [9]; 2.21 in assay [10]; 0.922 in assay [11]; 0.713 in assay [13]; 0.266 in [14]. In addition, the composite z-score in assay [15] was 0.586; in [16], 2.61; in [17], 1.29; in [18], 1.31; in assay [19] it was -0.725; in assay [20], 1.14. In addition, the z-score in assay [2] was -2.43. Besides, the composite Z-score in assay [12] is 0.696 (inactive).

In the case of `COCCOC(=O)N1C(=O)[C@@]2(c3cc(C#CCNC(N)=O)ccc31)[C@H](c1ccccc1OCCO)N1[C@H](c3ccccc3)[C@H](c3ccccc3)OC(=O)[C@H]1[C@@H]2C(N)=O`, the composite z-score in assay [1] was 1.18; in assay [3], 0.54; in assay [4], 0.451; in assay [5], 0.664; in assay [6], 0.0253; in assay [7], -0.229. Also, the composite z-score in assay [8] is -0.314; in assay [9], -0.0837; in [10] it was 1.18; in [11], -0.117; in assay [13], -0.0345; in [14] it was -0.148. The composite z-score in assay [15] is 0.475; in assay [16] it was -0.726; in [17] it was 0.177; in assay [18], 1.22; in assay [19], 0.616; in assay [20] it was 1.18. In addition, the z-score in assay [2] was -0.733. Also, in assay [12], the composite Z-score was -0.479 (inactive).

As for `CN(C)CCCCCCNC(=O)[C@H]1C[C@H]2C(=O)N[C@@H](CCCCN)C(=O)N2[C@H]1c1ccc(O)cc1`, the composite z-score in assay [1] is 1.48; in assay [3] it was 1.56; in assay [4], 2.01; in [5], 1.14; in assay [6], 0.914; in [7], 2.1. Further, the composite z-score turned out to be 3.38 in [8]; 4.52 in assay [9]; 2.42 in assay [10]; 0.987 in assay [11]; 1.78 in assay [13]; 0.657 in [14]. For the same compound, the composite z-score in assay [15] came to 0.586; in [16] it was 4.3; in assay [17], 1.16; in assay [18] it was 1.34; in [19], 1.45; in assay [20], 1.25. In assay [2], the z-score was -0.181. Also, the composite Z-score in [12] was 5.54 (inactive).

`Cc1ccc(S[C@]2(C(=O)NCC(C)C)CC(=O)N(Cc3ccccc3Cl)[C@@H]2c2ccc(CO)cc2)cc1`: the composite z-score in [1] was -0.411; in [3], -1.46; in [4], -0.476; in assay [5], -0.115; in assay [6], -0.228; in assay [7], -0.181. Moreover, the composite z-score in assay [8] is -0.618; in assay [9] it was -1.08; in [10], 0.86; in [11], -0.968; in [13], -0.312; in [14] it was -0.162. In addition, the composite z-score is 0.738 in assay [15]; 0.678 in assay [16]; -0.0092 in [17]; -0.897 in assay [18]; -0.796 in assay [19]; -1.88 in [20]. Further, the z-score in assay [2] is -1.73. In addition, the composite Z-score in assay [12] is -0.12 (inactive).
